Assay results published in PubChem BioAssay (EPA / NIEHS).
Several values for one entry are separate records, joined by “and”; a condition that tells them apart may be missing. Equal values may be shown once. Activity calls are given as the source filed them. The calls were made as follows: active = hit-call score of the fitted dose curve at least 0.9, where 1 is the maximum; inactive = score below 0.9.

Read-out: E-selectin (Homo sapiens) (UniProt P16581)
Experiment: BSK_LPS_Eselectin: BioMAP Diversity Plus: LPS Assay for Eselectin Biomarker Activity (AID 2283077)
Conditions: primary human HUVEC with PBMC; actives raise or lower the signal
Method: BSK_LPS is a cell-based, multiplexed-readout assay that uses umbilical vein endothelium and peripheral blood mononuclear cells, a human vascular primary cell co-culture, with measurements taken at 24 hours after chemical dosing in a 96-well plate.BSK_LPS_Eselectin is an assay component measured in the BSK_LPS assay. It measures E-selectin antibody related to regulation of gene expression using ELISA technology.Data from the assay component BSK_LPS_Eselectin was analyzed into 1 assay endpoint. This assay endpoint, BSK_LPS_Eselectin, was analyzed with bidirectional fitting relative to DMSO as the negative control and baseline of activity. Using a type of binding reporter, gain or loss-of-signal activity can be used to understand changes in the signaling as they relate to the gene SELE. Furthermore, this assay endpoint can be referred to as a primary readout, because this assay has produced multiple assay endpoints where this one serves a signaling function. To generalize the intended target to other relatable targets, this assay endpoint is annotated to the cell adhesion molecules intended target family, where the subfamily is selectins.
The levels of cell surface (or secreted, indicated by the prefix "s") biomarker endpoints were measured by ELISA. Overt cytotoxicity to cells in confluent adherent cultures (all systems other than the BT system) was assessed by measuring total protein levels using sulforhodamine B (SRB) staining in parallel cultures at the time of biomarker measurements, indicated as SRB endpoints. For proliferation assays for adherent cell types, individual cell types are cultured at sub-confluence and relative cell numbers quantified by SRB staining at time points optimized for each system (48 h: 3C and CASM3C systems; 72 h: BT and HDF3CGF systems; 96 h: SAg system). SRB was performed by staining cells with 0.1% SRB after fixation with 10% TCA and reading wells at 560 nm.Viability and proliferation of PBMC (T cells) was quantified by Alamar Blue reduction for the SAg and BT systems. For PBMC viability (referred to as PBMC Cytotoxicity within the assay endpoint names), cells were plated (75,000/well in a 96-well plate) and then chemical samples added for 1 h before addition of activators, SEB and TSST-1 (20 ng/mL final concentration each). Cells were incubated for 90 h. Then, Alamar Blue (20 uL/well) (Invitrogen, Cat DAL1100) was added for 6 h, and the plates were read with a fluorescence microplate reader at 546/580 nm (excitation/emission). For PBMC proliferation, cells were plated and activated as above but incubated for only 16 h prior to addition of Alamar Blue. Plates were read after 6 h.

E-selectin (Homo sapiens), sequence (P16581 whole entry, looked up): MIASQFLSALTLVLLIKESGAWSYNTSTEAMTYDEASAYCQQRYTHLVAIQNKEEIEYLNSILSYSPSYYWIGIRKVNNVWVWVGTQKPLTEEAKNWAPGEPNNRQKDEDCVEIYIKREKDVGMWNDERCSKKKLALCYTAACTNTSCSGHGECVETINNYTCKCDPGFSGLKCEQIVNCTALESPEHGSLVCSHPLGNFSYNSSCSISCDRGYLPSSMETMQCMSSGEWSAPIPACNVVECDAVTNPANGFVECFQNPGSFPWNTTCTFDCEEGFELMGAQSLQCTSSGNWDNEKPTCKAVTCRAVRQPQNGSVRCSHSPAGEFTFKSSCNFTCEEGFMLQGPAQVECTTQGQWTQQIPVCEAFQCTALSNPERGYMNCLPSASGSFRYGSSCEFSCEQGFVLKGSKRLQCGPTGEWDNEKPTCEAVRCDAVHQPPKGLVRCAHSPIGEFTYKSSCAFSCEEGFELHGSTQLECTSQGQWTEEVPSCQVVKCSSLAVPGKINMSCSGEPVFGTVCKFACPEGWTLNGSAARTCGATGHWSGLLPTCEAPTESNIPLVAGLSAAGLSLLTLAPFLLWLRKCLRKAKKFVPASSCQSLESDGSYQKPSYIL

| SMILES | outcome | AC50 |
| --- | --- | --- |
| CCCCN(CCCC)N=O | inactive |  |
| Cc1ccc([N+](=O)[O-])cc1C | inactive |  |
| CC(C)(C)OOC(C)(C)C | inactive |  |
| CC(Cl)(Cl)C(=O)O | inactive |  |
| O=C(O)C(F)(OC(F)(F)C(F)(F)C(F)(F)F)C(F)(F)F (stereo not given) | inactive |  |
| O=C(O)C(F)(F)OC(F)(F)C(F)(F)OC(F)(F)C(=O)O | inactive |  |
| OCC(F)(F)OC(F)(F)C(F)(F)OC(F)(F)C(F)(F)OC(F)(F)F | inactive |  |
| FC(F)(F)C(F)(C(F)(F)F)C(F)(F)C(F)(F)CC1CO1 (stereo not given) | inactive |  |
| CCCCC(CC)COP(=O)(Oc1ccccc1)Oc1ccccc1 (stereo not given) |  | 20 µM (active) |
| N#Cc1cc([N+](=O)[O-])ccc1N | inactive |  |
| Cc1ccc2c(c1N)C(=O)c1ccccc1C2=O | inactive |  |
| CCOc1ccc(C(C)(C)COCc2cccc(Oc3ccccc3)c2)cc1 | inactive |  |
| CCCCOCCOP(=O)(OCCOCCCC)OCCOCCCC | inactive |  |
| Cc1c([N+](=O)[O-])cc2c(c1[N+](=O)[O-])C(C)(C)CC2(C)C | inactive |  |
| COP(=O)(O)OC | inactive |  |
| O=C(O)C1C(C(=O)O)C2(Cl)C(Cl)=C(Cl)C1(Cl)C2(Cl)Cl (stereo not given) | inactive |  |
| COCCOCCO | inactive |  |
| O=C(O)C(Cl)Cl | inactive |  |
| c1nc[nH]n1 | inactive |  |
| C=CC(=O)OCC(F)(F)C(F)F |  | 45.9 µM (active) and 47.4 µM (active) |

| SMILES | outcome | AC50 |
| --- | --- | --- |
| CCOP(=S)(S)OCC | inactive |  |
| CC(C)(C)c1ccc(O)cc1 | inactive |  |
| ClC(Cl)=C(c1ccc(Cl)cc1)c1ccccc1Cl |  | 33.4 µM (active) |
| CC(Cl)CN(C)C (stereo not given) | inactive |  |
| Cc1ccc(O)cc1C | inactive |  |
| OCC(F)(F)OC(F)(F)C(F)(F)OC(F)(F)C(F)(F)OC(F)(F)CO | inactive |  |
| O=S1(=O)OCC2C(CO1)C1(Cl)C(Cl)=C(Cl)C2(Cl)C1(Cl)Cl (stereo not given) | inactive |  |
| Cc1cccc(N)c1 | inactive |  |
| CCOP(=S)(OCC)SCn1nnc2ccccc2c1=O | inactive |  |
| O=C(O)C(F)(F)C(F)(F)C(=O)O | inactive |  |
| [N-]=[N+]=[N-] | inactive |  |
| O=P(Oc1ccccc1)(Oc1ccccc1)Oc1ccccc1 | inactive |  |
| CCOP(=S)(OCC)SCS(=O)(=O)CC | inactive |  |
| N#Cc1c(-c2ccc(Cl)cc2)[nH]c(C(F)(F)F)c1Br | inactive |  |
| c1ccc2c(c1)sc1ccccc12 | inactive |  |
| Nc1cc2c3c(c1)C(c1ccccc1)=N[C@@H](NC(=O)c1cccnc1)C(=O)N3CC2 | inactive |  |
| CC(O)C(F)(F)C(F)(F)F (stereo not given) | inactive |  |
| CC(C)(C)c1ccccc1OP(=O)(Oc1ccccc1)Oc1ccccc1 |  | 20 µM (active) |
| CCOP(=S)(NC(C)C)Oc1ccccc1C(=O)OC(C)C (stereo not given) | inactive |  |
| CCOP(=S)(OCC)SCSc1ccc(Cl)cc1 | inactive |  |
